Sampled rows, rich in hits. Any-hit rate of the full collection: about 9.2%.
NPC1 prom act: NPC1 promoter activation; Potency, µM (series often up to 9.22 µM), for inactives: at the highest dose activation, most hits filed as activators; Huh7 NPC1 promoter luciferase reporter, 24 h; AID 485313; actives 2.4% (n = 320,000); further: % of control where 0% means no effect; nearly all actives have a fitted effect of over 60% in size
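Huh7 cells stably carrying NPC1 promoter–luciferase, plated in Opti-MEM with 10% FBS for 2 h, were exposed to compound in DMSO for 24 h at 37 °C; luciferase reagent was added for 10 min and luminescence read.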
SMN2 splice enh: increases expression of the SMN2 splice variant | HEK293 SMN2-luciferase splicing reporter, luminescence, 30-36 h | Potency, µM (highest dose often 46.1 µM), inactives show at the top dose activity change, positive = activation, most hits filed as activators | actives 2.8% (n = 210,000); further: % of control where 0% means no effect; nearly all actives have a fitted effect of over 55% in size
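HEK293 cells carry an SMN2 minigene-luciferase reporter in which exon 7 inclusion puts luciferase in frame. Cells were seeded at 2000 cells/well, attached for 10-12 hours, then exposed to compounds for 30-36 hours at 37C before ONE-Glo luminescence.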
FLuc counter: inhibits or activates purified firefly luciferase, miR-21 counter-screen; P08659; purified FLuc, Km substrates, luminescence inhibition; Potency, µM (series often up to 57.5 µM), inactives show at the highest dose activity change, negative = inhibition, hits mostly inhibitors; actives 6.9% (n = 360,000); AID 588342;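 further: plate controls were vehicle for no effect and reference inhibitor for full effect; nearly all actives have a fitted effect of over 55% in size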
Target sequence (P08659 whole entry, looked up): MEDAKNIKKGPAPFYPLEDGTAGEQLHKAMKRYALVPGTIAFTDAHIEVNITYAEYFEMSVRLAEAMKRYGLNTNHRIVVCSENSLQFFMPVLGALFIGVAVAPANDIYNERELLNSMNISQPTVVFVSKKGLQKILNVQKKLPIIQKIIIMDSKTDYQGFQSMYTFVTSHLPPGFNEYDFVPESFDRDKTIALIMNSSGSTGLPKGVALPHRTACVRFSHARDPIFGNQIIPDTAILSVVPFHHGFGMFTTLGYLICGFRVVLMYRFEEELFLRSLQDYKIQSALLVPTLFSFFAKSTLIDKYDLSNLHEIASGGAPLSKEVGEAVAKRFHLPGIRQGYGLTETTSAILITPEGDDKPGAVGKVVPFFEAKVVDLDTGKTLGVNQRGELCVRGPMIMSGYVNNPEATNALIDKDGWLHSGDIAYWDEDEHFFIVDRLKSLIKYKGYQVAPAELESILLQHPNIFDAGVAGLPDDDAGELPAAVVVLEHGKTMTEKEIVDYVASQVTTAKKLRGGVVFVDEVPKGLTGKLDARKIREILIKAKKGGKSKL
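Purified P. pyralis luciferase, 10 nM final, with Km-level 10 uM D-luciferin and 10 uM ATP in 50 mM Tris acetate pH 7.5, 10 mM Mg acetate, 0.01% Tween-20, 0.05% BSA; 6-point qHTS titration about 60 µM downward; luminescence read.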
Rab9 prom act: Rab9 promoter activation | Huh7 Rab9 promoter-luciferase reporter, luminescence, 24 h | actives 2.8% (n = 320,000) | Potency, µM (top dose mostly 9.22 µM), for the others: at the highest dose activation, negative = inhibition, usual class: activators | AID 485297; further: % of control where 0% means no effect; nearly all actives have a fitted effect of over 60% in size
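Huh7 cells stably carrying a Rab9 promoter-luciferase reporter, 1500 cells per well in OP-MEM I with 10% FBS, treated with compound 24 hours at 37C. Luciferase activity read by luminescence after 10 minutes with Amplite reagent.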
ELG1 genotoxic: genotoxicity induction in ELG1-luciferase HEK293T cells; actives 1.3% (n = 330,000); Potency, µM (highest dose often 46 µM), for the others: top-dose activity change, positive = activation, most hits filed as activators; AID 504466; HEK293T ELG1-luciferase reporter, luminescence, 16 h; further: % of control where 0% means no effect; nearly all actives have a fitted effect of over 60% in size
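Genotoxic stress is detected as increased luminescence from luciferase-tagged ELG1 in HEK293T cells, measured with ONE-Glo after a 16 hr treatment at 37 °C.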
ELG1 DNA repair: blocks ELG1-dependent DNA repair in HEK293T cells; HEK293T ELG1-luciferase reporter, luminescence, 16 h; DNA damage induced by 5-fluorouridine; Potency, µM (top dose mostly 46.1 µM), without a hit: at the top dose activity change, negative = inhibition, actives largely listed as inhibitors; actives 2.3% (n = 330,000); AID 504467; further: on the % scale 0 is the no-effect control and ±100 the full control effect; nearly all actives have a fitted effect of over 55% in size
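5-Fluorouridine DNA damage + compound/DMSO, 2,000 cells/well, 16 h, 37 °C/5% CO2. ONE-Glo, 30 min RT, luminescence. Readout = decrease in reporter signal.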
* marks the source's active call; other numbers are inactive results; ? = inconclusive; · = no result given. The call rests on the fitted dose curve; in most records, active means well fitted curve in the direction sought with a large enough effect; inconclusive means small, poorly fitted or top-dose-only effect, or another doubt; inactive means no such curve, though single readings can be large; an effect the other way counts as inactive or inconclusive. Potency means the concentration at half of the fitted maximal effect.

SMILES | NPC1 prom act | SMN2 splice enh | FLuc counter | Rab9 prom act | ELG1 genotoxic | ELG1 DNA repair
COc1ccc(CCNC(=O)CCc2c(C)nc3cc(-c4ccccc4OC)nn3c2C)c(OC)c1 | · | -2.3% | -14.6% | · | · | ·
COc1ccc(CNC(=O)Nc2cccc(C)c2)cc1 | 3.16µM* | 20.0% | ? | 3.98µM* | ? | ?
O=C(Nc1ccc(F)cc1F)c1cc2ccccc2oc1=O | 2µM* | · | 0.757µM* | 1.78µM* | 4.61µM* | ?
O=C(Nc1cccc(F)c1)N1CC2(CCN(S(=O)(=O)c3ccccc3)CC2)C1 | · | -0.1% | · | · | · | ·
CCn1c(C)nc2cc(C(=O)NNC(=S)Nc3ccccc3Cl)ccc21 | ? | ? | 16.9µM* | ? | ? | ?
COc1cccc(NC(=O)CN2C(=O)COc3ccc(S(=O)(=O)N4CCCCCC4)cc32)c1 | 2.2% | · | 2.1% | -0.1% | -1.6% | -0.4%
Cc1ccc(NC(=O)CN2C=NS(=O)(=O)c3ccccc32)cc1 | · | · | -1.1% | · | · | ·
CCc1ccccc1NC(=O)CN1C(=O)CCSc2ccc(S(=O)(=O)N3CCCC3)cc21 | · | · | -5.4% | · | · | ·
CCOCCCNC(=O)N1CCN(S(=O)(=O)c2ccc3c(ccn3C)c2)CC1 | · | · | 0.9% | · | · | ·
Cc1c(Cl)cccc1NC(=O)C(C)N(c1ccccc1)S(C)(=O)=O (centres undefined) | · | -6.3% | -9.2% | · | · | ·
Cc1ccc(CN2CCN(CC(=O)N/N=C/c3ccccc3F)CC2)cc1 | 5.7% | · | 1.69µM* | ? | ? | ?
COc1ccc(NC(=O)c2ccco2)cc1NC(=O)c1ccc(OC(C)C)cc1 | · | 3.6% | ? | · | · | ·
Cn1c(/C(C#N)=C/c2ccc(C(F)(F)F)cc2)nc2ccccc21 | · | -9.5% | 6.75µM* | · | · | ·
COc1ccc(-c2cc(C)no2)cc1S(=O)(=O)Nc1c(C)cc(C)cc1C | · | · | -1.0% | · | · | ·
O=C(Nc1ccc(C(F)(F)F)cc1)c1ccc2ncsc2c1 | 3.55µM* | · | 13.5µM* | 3.55µM* | ? | ?
COC(=O)c1cc(S(=O)(=O)Nc2cccc(C)c2C)cn1C | 2.0% | · | 4.4% | -0.8% | -2.5% | -7.1%
Cc1ccc(C(C)C)c(OCC(=O)Nc2cccc(S(=O)(=O)NC3=NCCCCC3)c2)c1 | 0.3% | · | 0.2% | -1.3% | -19.3% | 23.1µM*
CCCS(=O)(=O)c1ncc(Cl)c(C(=O)Nc2c(C(=O)c3ccccc3)oc3ccccc23)n1 | · | 1.0% | 0.4% | · | · | ·
CCOc1ccc2oc(=O)cc(CN3CCN(C(=O)c4ccc(Cl)cc4)CC3)c2c1 | · | -21.5% | -9.1% | · | · | ·
O=C(c1cc(C(=O)NCCc2ccccc2)c(=O)n(CCc2ccccc2)c1)c1cc(Cl)ccc1O | -0.8% | -17.5% | 1.1% | 0.6% | -15.2% | 23.1µM*
CC(NC(=O)CCNC(=O)c1ccc(Br)cc1)c1ccc(-n2ccnc2)cc1 (centres undefined) | -0.3% | · | 2.2% | -3.0% | 0.6% | -1.3%
O=C1CCCc2nc(N3CCN(Cc4ccccc4)CC3)ncc21 | -3.6% | -27.9% | -1.8% | 0.3% | -9.9% | ?
Cc1ccc(C2(C)NC(=O)N(CC(=O)N3c4ccccc4NC(=O)CC3C)C2=O)cc1 (centres undefined) | 2.1% | · | 1.1% | -5.0% | -0.7% | 8.9%
O=C(COc1ccc2ccccc2c1Br)Nc1cccnc1 | ? | · | 4.78µM* | 3.5% | 17.8% | ?
CCOc1ccc(NC(=O)CC2C(=O)N(c3ccc(F)cc3)C(=O)N2CCc2sccc2C)cc1 (centres undefined) | · | -0.7% | 1.3% | · | · | ·
COc1cc(/C=C2/N=C(c3ccccc3F)OC2=O)cc(Cl)c1OS(C)(=O)=O | -4.5% | 19.0% | 8.49µM* | -1.0% | -0.6% | -0.8%
CC(=O)c1ccc2noc(-c3ccccc3)c2c1 | -3.6% | · | ? | 0.1% | 3.2% | 9.2µM*
Cc1nc2ccccn2c1C(=O)N/N=C/c1ccc([N+](=O)[O-])o1 | -8.8% | -37.4% | -6.3% | -5.8% | -6.9% | 10.3µM*
Cc1ccc(OCc2nc(-c3cccnc3)no2)cc1C | 13.9% | 14.9% | ? | 17.4% | 11.2% | ?
C[C@H](NS(=O)(=O)c1ccccc1)C(=O)N1CCN(C(c2ccccc2)c2ccccc2)CC1 | · | · | · | · | -5.2% | 25.9µM*

Source: PubChem BioAssay
